104 compounds from PubChem BioAssay AID504832 (National Center for Advancing Translational Sciences (NCATS), 2011) can be followed below.

The structures appear in SMILES notation. Hit rate of the full screen: of about 310,000 compounds, about 18,000 (5.8%) were called active. Where a call stands in place of a potency, no number is given. Inconclusive results (about 22%) are left out. This excerpt belongs to a sample that is enriched for actives. A number with no mark means an inactive call. The call rests on the fitted dose curve; in most records, active means well fitted inhibition curve with a large enough effect; inconclusive means small, poorly fitted or top-dose-only effect, or another doubt; inactive means no such curve, though single readings can be large or run the other way.
Potency means the concentration at half of the fitted maximal effect.

This experiment in a line: Primary qHTS for delayed death inhibitors of the malarial parasite plastid, 48 hour incubation. The settings on record: P. falciparum luciferase growth in erythrocytes; series mostly up to 28.7 µM. In a few lines: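 Luciferase-expressing parasites in RBCs, 2% Hct / 0.1% parasitemia final; RPMI 1640 + 0.5% Albumax; 37 C, 5% CO2, one generation; luminescence read-out, lower signal = inhibition.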
A general note: In qHTS, concentration-response curves come from the screen itself.
On to `NC(=O)c1oc2ccccc2c1NC(=O)Cc1ccccc1`, for which the Potency result was “inactive”.
Same read-out and setting: under `O=C(NC(=S)Nc1ccc(Cl)cc1Cl)C1CC1` stands “inactive”; under `COc1ccc(C(=O)NC(=S)N2CCCCC2c2cccnc2)cc1OC` (centres undefined), “inactive”; under `O=C(Cn1c(-c2ccccn2)nc2ccccc21)NCCN1CCOCC1`, “inactive”.
The same measure, in the same setting: under `Cc1ccc(CNC(=O)[C@@H](NC(=O)Cc2ccccc2)C(C)C)cc1` stands “inactive”; under `Cn1nnnc1SCC(=O)Nc1nc2ccccc2s1`, “inactive”.
Still for that read-out and setting: the same measure for `O=C(Nc1ccccc1)N1CCN(C2c3ccccc3-c3ccccc32)CC1`: 2.62 µM (active); for `COCCn1c(SCC(=O)Nc2ccc3c(c2)CCC3)nc2ccccc2c1=O`: “inactive”; for `CN(CCc1cnn(C)c1)Cc1cn(C)nc1-c1ccccc1F`: “inactive”.
For `O=C(CSc1nc2ccccc2[nH]1)N/N=C/C=C\c1ccccc1[N+](=O)[O-]`, the Potency result is “inactive”.
For the compound `CCOC(=O)C1CCN(S(=O)(=O)c2c(C)noc2C)CC1`, the Potency entry is “inactive”.
`COCCn1c(SCC(=O)Nc2cc(Cl)ccc2OC)nc2c(c1=O)SC(C)C2` (centres undefined): the Potency is 8.28 µM (active).
As to `CCC(CC)c1nnc(NC(=O)C2=COCCO2)s1`, the Potency result was “inactive”.
Take `O=C(c1ccc(Cl)c(Cl)c1)N1CCCC1`: the Potency entry was “inactive”.
Consider `O=C(Nc1ccc(N2CCN(C(=O)c3ccccc3)CC2)c(Cl)c1)c1ncn[nH]1`, for which the Potency is 11.7 µM (active).
With `COc1ccccc1/C=N/N1CCN(Cc2ccccc2Cl)CC1`, the Potency result is “inactive”.
Turning to `Cc1cc(C)nc(-n2nc(C)cc2NC(=O)c2ccc(F)cc2F)n1`, the Potency was 10.4 µM (active).
Same read-out and setting: under `COCCC(=O)N1CCC(Oc2ccc(C(=O)NCc3ccon3)cc2)CC1` stands “inactive”.
As to `COc1ccc(C2Nc3ccccc3C(=O)N2c2ccc(Cl)cc2)cc1Cn1cc([N+](=O)[O-])cn1` (centres undefined), the Potency entry was “inactive”.
As for `COC(=O)c1noc(C)c1-c1ccnn1C(=O)c1ccc(Cl)cc1`, the Potency result is “inactive”.
For the compound `NC(=O)c1cc(S(=O)(=O)N2CCCC2)ccc1OCc1ccc(F)cc1`, the Potency entry was “inactive”.
On to `O=C(CCNC(=O)C1CCN(S(=O)(=O)c2ccccc2)CC1)NC1CC1`, for which the Potency result is “inactive”.
With `CCCOC(=O)c1cc2ccccc2oc1=O`, the Potency entry was “inactive”.
Consider `Cc1cc(OCCCN2CCN(Cc3ccccc3)CC2)ccc1[N+](=O)[O-]`, for which the Potency result was “inactive”.
With `CC(=O)c1c(C)oc2ccc(NS(=O)(=O)c3ccccc3)cc12`, the Potency entry was “inactive”.
On to `CC(=O)c1c(C)[nH]c(C(=O)COc2ccc3c(C)cc(=O)oc3c2)c1C`, for which the Potency entry is “inactive”.
For the compound `CCOc1ccc(-c2n[nH]c(C)c2-c2ccccn2)c(O)c1`, the Potency entry is “inactive”.
Turning to `CCN(CC(=O)Nc1c(F)cccc1F)C(=O)c1ccc(S(=O)(=O)N2CCCCC2)cc1`, the Potency entry is “inactive”.
On to `Cc1cc(C)c2nc3nc(C)cc(C)c3c(N)c2c1`, for which the Potency is 2.33 µM (active).
Consider `Cc1ccc(NC(=O)[C@H](Cc2ccccc2)NC(=O)C2CCNCC2)cc1`, for which the Potency result was “inactive”.
For `CC(C)(C)OC(=O)N1CCC(C(=O)NNC(=O)c2ccc(Cl)cc2Cl)CC1`, the Potency entry is “inactive”.
Consider `COc1cccc(NC(=O)CSc2nnc(Cc3ccc(OC)c(OC)c3)o2)c1`, for which the Potency result is “inactive”.
Same read-out and setting: the same measure for `CCC(C)(C)n1nnnc1C(c1cccs1)N1CCN(c2nc3ccccc3s2)CC1` (centres undefined): 11.7 µM (active); for `CCOc1ccc(/C=N\NC(=O)c2c(C)nc3cc(C)ccn23)cc1`: “inactive”; for `CN1CCC[C@@H]1CCO[C@](C)(c1ccccc1)c1ccc(Cl)cc1`: 12 µM (active).
In the case of `CCN(CC)CCNCc1ccc(OCc2ccc(Cl)nc2)c(OC)c1`, the Potency was 10.4 µM (active).
For the compound `COc1ccc(-c2c3c(=O)n(C)c(=O)n(C)c3cn2-c2cccc(OC)c2)cc1`, the Potency was 11.7 µM (active).
Same read-out and setting: under `CC1CN(C(=S)Nc2ccc(Br)cc2Cl)CC(C)O1` (centres undefined) stands “inactive”; under `CCOC(=O)N1CCN(Cc2nc3cc(NC(C)=O)ccc3n2C)CC1`, “inactive”; under `CC1CC(C)CN(C(=O)C2CC(=O)N(c3ccc(F)cc3)C2)C1` (centres undefined), “inactive”.
For the compound `O=C(Nc1cc(S(=O)(=O)N2CCOCC2)ccc1OCC(F)(F)F)c1ccc(N2CCCC2=O)cc1`, the Potency entry is “inactive”.
On the same count and under the same terms, the same measure for `CC(c1ccccc1)(c1ccccc1)c1ccncc1`: 16.5 µM (active); for `O=C(Nc1c2c(nc3ccccc13)CCCC2)c1ccccc1Br`: “inactive”.
Take `CN(C)C(=O)c1ccc(NC(=O)c2ccccc2-c2ccccc2)cc1`: the Potency entry was “inactive”.
Turning to `Cc1cc(=O)n2nc(N3CCC(C(=O)Nc4c(F)c(F)c(F)c(F)c4F)CC3)sc2n1`, the Potency result is “inactive”.
The same measure, in the same setting: the same measure for `CC1(C)O[C@@H]2[C@H](O1)[C@@H](COS(=O)(=O)O)O[C@H]2n1ccc(=O)[nH]c1=O`: “inactive”; for `CC(C)c1ccc(O)c(CN2CCN(c3ccccc3)CC2)c1`: 3.29 µM (active); for `COc1ccc(C(CNC(=O)COc2ccccc2OC)N2CCCCC2)cc1` (centres undefined): “inactive”.
As for `CCOc1ccccc1NC(=O)CCc1nnc2ccc(NCc3ccco3)nn12`, the Potency entry was “inactive”.
As for `Cc1ccc2nc(-c3ccncc3)cc(C(=O)Nc3ccncc3)c2c1`, the Potency was 13.1 µM (active).
As for `COCCNC(=S)Nc1cc(S(=O)(=O)N2CCOCC2)ccc1N1CCCCC1`, the Potency result was “inactive”.
With `COC(=O)C(C)Oc1ccc2c(-c3cccc([N+](=O)[O-])c3)cc(=O)oc2c1` (centres undefined), the Potency entry was “inactive”.
The same measure, in the same setting: the same measure for `CCn1cc(CN2CCC(n3nccc3NC(=O)CCCc3ccccc3)CC2)c(C)n1`: “inactive”; for `Clc1ccc(C(Cn2ccnc2)OCc2ccsc2Cl)c(Cl)c1` (centres undefined): 4.26 µM (active).
On the same count and under the same terms, under `COc1ccc(N(CC(=O)N2CCOCC2)S(=O)(=O)c2ccccc2)cc1Cl` stands “inactive”; under `Cc1cc(NC(=O)CSC2=NS(=O)(=O)c3cc(Cl)ccc3N2)no1`, “inactive”.
`O=c1cc(Cl)c2ccccc2n1-c1ccccc1`: the activity change, negative = inhibition was -0.654% [at 0.00184 µM].
As for `CN1CCN(CCNC(=O)Nc2ccccc2[N+](=O)[O-])CC1`, the activity change, negative = inhibition is -5.7% [at 0.00184 µM].
Consider `COc1cc(/C=N/NC(=O)c2ccccc2)ccc1OS(=O)(=O)c1ccccc1`, for which the Potency was 10.4 µM (active).
As for `CC(CCc1ccccc1)NCC(O)c1cccc([N+](=O)[O-])c1` (centres undefined), the Potency was 0.233 µM (active).
On the same count and under the same terms, under `NC(=O)COC(=O)c1ccc2c(c1)C(=O)N(Cc1ccco1)C2=O` stands “inactive”.
Same read-out and setting: the same measure for `Cn1c(=O)c(=O)n(C)c2cc(S(=O)(=O)CCC(=O)N3CCCCC3)ccc21`: “inactive”.
Regarding `CC(C)Nc1ncnc2c1nnn2Cc1ccccc1`, the Potency result is “inactive”.
For `Cc1ccc(OCCCC(=O)Nc2ccc(S(=O)(=O)Nc3cc(C)nc(C)n3)cc2)cc1`, the Potency result was “inactive”.
Regarding `Fc1cc(Br)ccc1NC(=S)Nc1cccnc1`, the Potency entry was “inactive”.
In the case of `Cn1c(=O)[nH]c(=O)c2c1nc(N1CCCCCC1)n2CC(=O)c1ccccc1`, the Potency result was “inactive”.
`N/C(=N\OC(=O)Cc1ccccc1[N+](=O)[O-])c1ccc(Br)cc1`: the Potency entry was “inactive”.
Turning to `COc1ccc(NS(=O)(=O)c2cccc(C(=O)NCCc3ccc(S(N)(=O)=O)cc3)c2)cc1`, the Potency entry is “inactive”.
Turning to `CC(=O)c1cccc(NC(=O)CN2C(=O)c3cccnc3Oc3ccc(Cl)cc32)c1`, the Potency is 13.1 µM (active).
Turning to `Cc1ccc(NC(=S)Nc2ccc(F)cc2)cc1`, the Potency entry was “inactive”.
On the same count and under the same terms, under `CC1=NC2(CCCc3c2no[n+]3[O-])N(O)C1(C)C` (centres undefined) stands 7.38 µM (active); under `Cc1ccc(S(=O)(=O)Nc2ccc3ncccc3c2)cc1`, “inactive”; under `COC(=O)C1=C(C)N(C)C(=S)NC1c1ccccc1` (centres undefined), “inactive”.
Regarding `COc1ccccc1S(=O)(=O)c1c(C)cc(C)[nH]c1=O`, the Potency entry was “inactive”.
The same measure, in the same setting: the same measure for `Cn1nnnc1SCc1cc(=O)[nH]c2ccccc12`: “inactive”; for `CCOc1ccc(C(O)Cc2nc3ccccc3n2C)cc1` (centres undefined): “inactive”; for `CC(C)Cn1c(=O)c2ccccc2n2c(CCC(=O)NCc3ccccn3)nnc12`: “inactive”.
Consider `O=C(NCCCN1CCOCC1)c1cc(-c2ccccc2F)no1`, for which the Potency entry was “inactive”.
`Cc1ccccc1C(=O)N1CCC(C(=O)Nc2ccc(S(=O)(=O)N(C)C(C)C)cc2)CC1`: the Potency was 9.28 µM (active).
On to `O=C(Nc1cccc(Cl)c1)C1CCCN(c2cnccn2)C1` (centres undefined), for which the Potency result is “inactive”.
Same read-out and setting: under `CCn1cc(C(=O)NCCC(=O)NCCO)c(=O)c2cc3c(cc21)OCO3` stands “inactive”; under `CN1CCN(c2ccc(S(=O)(=O)Nc3ccccc3)cc2[N+](=O)[O-])CC1`, “inactive”.
On to `CCCc1cc(-c2n[nH]c(=S)n2Cc2ccccc2)cs1`, for which the Potency entry is “inactive”.
With `O=C(Nc1ccccc1-c1nc2ccccc2[nH]c1=O)c1cccs1`, the Potency entry was “inactive”.
Consider `CC(OC(=O)CN1C(=O)COc2ccccc21)C(=O)NCc1ccc(F)cc1` (centres undefined), for which the Potency entry is “inactive”.
For `CC(C(=O)NC1CCCCC1)N1C(=O)c2cccc3cccc1c23` (centres undefined), the Potency entry is “inactive”.
Still for that read-out and setting: the same measure for `O=C(Nc1ccccc1C(F)(F)F)N1CCCC1c1cccnc1` (centres undefined): “inactive”; for `COc1ccc(N2CCN(C(=O)C3CCN(C(=O)c4ccccc4Cl)CC3)CC2)cc1`: “inactive”.
Still for that read-out and setting: under `COc1ccc(C(=O)Nc2ccc(C3(C#N)CCCC3)cc2)cc1OC` stands “inactive”; under `COc1ccccc1OCC(=O)Nc1ccccc1C(=O)NC1CC1`, “inactive”.
Take `CNC(=O)COC(=O)c1cc(-c2ccc(OC)cc2)nc2ccccc12`: the Potency result was “inactive”.
Take `O=C(c1cc(COc2ccc(F)cc2F)on1)N1CCOCC1`: the Potency result is “inactive”.
Take `COc1ccc(C(=O)NCc2ccc(C)cc2)cc1S(=O)(=O)N1CCCC1`: the Potency result is “inactive”.
As to `COc1ccc(-c2cn[nH]c2-c2ccc(OC)cc2)cc1`, the Potency result is “inactive”.
With `Cc1cc(Nc2ccc(N3CCOCC3)cc2)c2cccc(C)c2n1`, the Potency was 4.15 µM (active).
Take `NC(=O)Cn1cc(/C=N\NS(=O)(=O)c2ccccc2)c2ccccc21`: the Potency entry is “inactive”.
`CCOC(=O)CN1CCC(c2ccccc2)CC1`: the Potency entry is “inactive”.
Still for that read-out and setting: the same measure for `CCc1ccc(C(=O)N2CCN(S(=O)(=O)c3sc(C(=O)O)c(C)c3C(=O)O)CC2)cc1`: “inactive”; for `O=C(N/N=C/c1cccc(OC(=O)c2ccc([N+](=O)[O-])cc2)c1)c1cccnc1`: “inactive”.
In the case of `O=C(OCC(=O)N1CCc2ccccc21)c1ccc([N+](=O)[O-])cc1`, the Potency result is “inactive”.
Still for that read-out and setting: the same measure for `Cc1cc(Cl)c2oc(C(=O)NC(C)c3ccncn3)c(C)c2c1` (centres undefined): “inactive”; for `O=C(Nc1ccc(F)cc1)C1CCCN(S(=O)(=O)c2ccc(-n3cnnn3)cc2)C1` (centres undefined): “inactive”; for `CNC(=O)N1c2ccccc2C=Cc2ccccc21`: “inactive”.
`O=C1CC(NNc2ccccc2)C(=O)N1c1cccc(Cl)c1` (centres undefined): the Potency entry is “inactive”.
